EPAC1 agonist – agonists of human EPAC1. AID 720707. Potency, µM (titrated, usually from 154 µM), for the others: at the top dose activation, actives largely listed as activators. EPAC1 agonist qHTS, biochemical assay; response scale: 100% = response to 6.5 mM cAMP. actives 0.073% (n = 360,000); further: nearly all actives have a fitted effect of over 60% in size
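Compounds were pinned as a concentration titration into mixtures of EPAC1 (100 nM), BODIPY-GDP-loaded Rap1B (250 nM) and GDP (50 uM). After 5 min at room temperature, fluorescence was followed for 30 min; activity was scaled to 6.5 mM cAMP.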
EPAC2 agonist – agonists of human EPAC2 (RAPGEF4). EPAC2 activation, biochemical qHTS; response scale: 100% = 6.5 mM cAMP response. Q8WZA2. Potency, µM (top dose mostly 154 µM), for inactives: at the top dose activation, most hits filed as activators. actives 0.079% (n = 360,000); further: nearly all actives have a fitted effect of over 50% in size
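Fluorescence exchange assay: 100 nM EPAC2 with 250 nM RAP1B-BODIPY-GDP and 50 uM GDP; compounds tested as a concentration-titration series (qHTS). Loss of Rap1-bound BODIPY-GDP fluorescence read at 480/540 nm; data normalized to 6.5 mM cAMP.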
USP1-UAF1 inh – inhibitors of human USP1/UAF1 deubiquitinase. recombinant USP1/UAF1, Ub-Rhodamine cleavage fluorescence. Potency, µM (doses to about 57.1 µM), for the others: at the highest dose activity change, negative = inhibition, actives largely listed as inhibitors. actives 0.23% (n = 390,000). AID 743255; further: on the % scale 0 is the no-effect control and ±100 the full control effect; nearly all actives have a fitted effect of over 60% in size
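High-throughput fluorogenic screen: 1nM USP1/UAF1 complex, Ub-Rho substrate 150nM final, 50mM HEPES pH 7.8 with 0.5mM EDTA, 0.1 mg/ml BSA, 1mM TCEP and 0.01% Tween-20.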
EPAC2 antagonist – antagonists of human EPAC2; Q8WZA2; EPAC2 GEF exchange of Rap1B-BODIPY-GDP, fluorescence; Potency, µM (highest dose often 114 µM), for the others: at the top dose activity, negative = inhibition, hits mostly inhibitors; actives 0.18% (n = 360,000); further: on the % scale 0 is the no-effect control and ±100 the full control effect; nearly all actives have a fitted effect of over 45% in size
EPAC1 antagonist – blocks human EPAC1 exchange factor | EPAC1 GEF assay, Rap1b-BODIPY-GDP exchange fluorescence | Potency, µM (series often up to 115 µM), for the others: at the top dose activity change, negative = inhibition, actives largely listed as inhibitors | actives 0.14% (n = 360,000) | AID 720709;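 further: plate controls were vehicle for no effect and positive control for full effect; nearly all actives have a fitted effect of over 50% in size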
* marks the source's active call; other numbers are inactive results; i = inactive; ? = inconclusive; / = no result given. Sampled rows, rich in hits. Any-hit rate of the full collection: about 0.49%. The call rests on the fitted dose curve; in most records, active means well fitted curve in the direction sought with a large enough effect; inconclusive means small, poorly fitted or top-dose-only effect, or another doubt; inactive means no such curve, though single readings can be large; an effect the other way counts as inactive or inconclusive. Potency means the concentration at half of the fitted maximal effect.

SMILES | EPAC1 agonist | EPAC2 agonist | USP1-UAF1 inh | EPAC2 antagonist | EPAC1 antagonist
CC(=O)Nc1c(C)nn(-c2ccccc2)c1N1CCC(C(=O)NCc2ccc(F)cc2)CC1 | / | / | -7% | / | /
COc1cc(/C=C2/NC(=O)NC2=O)cc(Br)c1OCc1ccc(C(=O)O)cc1 | 18% | -1% | 6% | 11% | 79µM*
CS(=O)(=O)C1=NSC2=NC(=O)/C(=C\c3cccn3-c3ccc(Cl)cc3)C(=N)N21 | 9% | -8% | -4% | -17% | 35µM*
O=C(O)c1ccccc1-c1ccc(/C=C/c2cc(C(F)(F)F)[nH]c(=O)n2)o1 | 56µM* | 100µM* | 28µM* | 444% | i
COc1ccccc1OCc1nnc(-c2ccccc2)o1 | / | / | -25% | / | /
CCOc1ccc(C2CC(=O)Nc3nc(SCc4ccccc4C)[nH]c(=O)c32)cc1OC (configuration not stated) | / | / | -14% | / | /
Cc1cc2nc3c(=O)n(CCc4ccccc4)c(=O)[nH]c3nc2cc1N | ? | 100µM* | 18µM* | 75% | 20%
O=C(c1ccco1)N(CCC(c1ccccc1)c1ccco1)Cc1ccco1 (configuration not stated) | 8% | -2% | ? | -15% | ?
COc1cccc(NC(=O)c2csc3c2CCCC3)c1 | 100µM* | 13% | -7% | -9% | 155%
COc1ccc2c3c(cccc13)C(=O)CC2 | 100µM* | 112µM* | ? | 125% | 222%
CCN(CC)c1ccc2cc(-c3nc(-c4cc(OC)c(OC)c(OC)c4)no3)c(=O)oc2c1 | / | / | 40µM* | / | /
CCc1ccc2c(c1)NC(=O)C2(C)Cc1ccc(F)cc1 (configuration not stated) | -17% | -4% | / | 45µM* | -8%
Clc1ccc(-c2csc(=Nc3cccnc3)n2CCCn2ccnc2)cc1Cl | 7% | -2% | -1% | -7% | 9%
Cc1ccc(NC(=O)Cn2c(=O)n(Cc3ccccc3)c(=O)c3c2c2cc(C)ccc2n3C)cc1 | / | / | -14% | / | /
COc1cc(/C=C(\C#N)c2nc3ccc(C)cc3[nH]2)cc([N+](=O)[O-])c1O | -3% | 6% | ? | ? | 28µM*
CC1=C/C(=C(\c2cc(C)c(O)c(Br)c2)c2ccccc2S(=O)(=O)O)C=C(Br)C1=O | -15% | -14% | ? | 40µM* | ?
CCOc1ccc(-n2cc(-c3ccccc3)c3c(N4CCC(C)CC4)ncnc32)cc1 | / | / | -12% | / | /
Nc1nc(SCC(=O)Nc2cccc(Oc3ccccc3)c2)n[nH]1 | 0% | 12% | -7% | 3% | -23%
O=C(Nc1cc(C(=O)Nc2ccccc2C(=O)O)cc(C(=O)Nc2ccccc2C(=O)O)c1)c1ccccc1 | 3% | 12% | ? | -12% | 10µM*
O=C(N/N=C/c1ccc(-c2ccc(S(=O)(=O)Nc3ncccn3)cc2)o1)c1cc2ccccc2cc1O | -1% | 1% | ? | -12% | 13µM*
COC1=CC(=O)c2ccccc2C1=O | -12% | 10% | 13µM* | 0% | -22%
CC1CC(C)CN(S(=O)(=O)c2ccc3c(c2)CCN3C(=O)CCC(=O)O)C1 (configuration not stated) | -7% | 2% | -6% | -18% | -5%
CC(=O)C(C(C)=O)C1(O)C(=O)c2ccccc2C1=O | 2% | 8% | 7.9µM* | -10% | -4%
O=C(O)C1Nc2c(Cl)cc(Cl)cc2C2C=CCC12 (configuration not stated) | 5% | 1% | ? | -2% | 18µM*
S=c1[nH]nc(-c2cc(-c3ccccc3)n[nH]2)n1/N=C/c1ccc(Cl)cc1 | 1% | -10% | -8% | 1% | 7%
COc1ccc(/C(O)=C/C(=O)C(=O)NNC(=O)C(O)(c2ccccc2)c2ccccc2)cc1 | 7% | 3% | -17% | 1% | 40µM*
CN(CC(=O)Nc1ccccc1C(F)(F)F)C(=O)c1cc(-c2cccs2)nn1-c1ccccc1 | 112µM* | 3% | -28% | -2% | -9%
CN(C)c1ccc(/C=C(/C#N)C(=O)Nc2nc3c(s2)CCN(Cc2ccccc2)C3)cc1 | 19% | 100µM* | ? | 89% | 3%
CCOC(=O)c1scc(-c2ccc(C)cc2)c1S(=O)(=O)Nc1ccc(OC)c(Cl)c1 | / | / | -16% | / | /
Cc1cccc(C)c1NC(=O)c1ccc2nc(CCc3ccccc3)oc2c1 | / | / | -24% | / | /

Compound activity from PubChem.
